# Reference: PubChem BioAssay AID2241 (Broad Institute, 2010)
# The campaign covered roughly 21,000 compounds. About 110 (0.52%) were called active.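 The calls were made as follows: active = most replicate scores above 10, or exactly half above 10 with mean activity above 10; inconclusive = mean activity below 10 while half the replicates exceed 10; inactive = most replicate scores below 10.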 What follows is part of a selection rich in actives, with near analogues and random picks from the rest.
# Assay: caspase activation in A1-primed MEFs – cell-based, CaspaseGlo luminescence, A1 inhibitor project, primary screen (AID 2241);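 also: effector caspase 3 and 7 activity cleaving a DEVD luciferin substrate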
# Settings: MEF A1-2A-BIM cells, caspase-Glo luminescence, 3 h; stronger effect = higher value; percent of clofoctol signal, DMSO as zero; concentration not given here
row,Compound,caspase activation
1,C=CCn1cc(C=C2C(=O)N(C)C(=S)N(C)C2=O)c2ccccc21,1.19% (inactive)
2,CC1(C)CC(=O)C(C=NCc2cccnc2)=C(O)C1,1.24% (inactive)
3,Cc1cccc(N2CCN(C(=O)CCn3c(=S)[nH]c4cc5c(cc4c3=O)OCO5)CC2)c1C,-1.1% (inactive)
4,CC(C(=O)NC1CCCC1)n1c2ccccc2c2cnn(C)c(=O)c21 (configuration not stated),-0.382% (inactive)
5,C[C@@H]1CN([C@H](C)CO)C(=O)c2cc(NS(=O)(=O)c3ccc(F)cc3)ccc2O[C@H]1CN(C)Cc1ccncc1,0.648% (inactive)
6,C=C1C(=O)O[C@@H]2[C@H]3C(CO)=CC(=O)C3=C(C)C[C@H](OC(=O)Cc3ccc(O)cc3)[C@@H]12,-0.373% (inactive)
7,Cc1ccc(SCC(=O)Nc2nncs2)cc1,-1.27% (inactive)
8,O=c1c2ccccc2nc(SCc2ccc(F)cc2)n1-c1ccccc1,-0.926% (inactive)
9,CCOC(=O)c1cnc2cc(C(F)(F)F)ccc2c1N1CCCCCC1,0.00836% (inactive)
10,Cc1ccc(S(=O)(=O)N(CC(=O)Nc2cccnc2)c2cc(C)cc(C)c2)cc1,0.203% (inactive)
11,Cc1sc2nc3n(c(=O)c2c1C)N=C(c1ccc(F)cc1)CS3,-1.09% (inactive)
12,Cc1ccc(O)c(C(C)(C)C)c1,-0.605% (inactive)
13,CCc1nnc(NC(=O)c2cc(S(=O)(=O)N3CCc4ccccc43)cn2C)s1,1.26% (inactive)
14,O=C(Nc1cccc(-c2nc3ccccc3o2)c1)c1cccc(OCc2ccccc2)c1,34% (active)
15,C[C@@H]1CN([C@H](C)CO)C(=O)c2cc(NS(=O)(=O)c3ccc(F)cc3)ccc2O[C@@H]1CN(C)C(=O)Nc1cccc2ccccc12,-0.274% (inactive)
16,COc1ccc(S(=O)(=O)N(C)C[C@H]2Oc3ccc(NC(=O)Nc4c(C)noc4C)cc3C(=O)N([C@H](C)CO)C[C@H]2C)cc1,-0.141% (inactive)
17,CCn1c(=O)c2c(n3c(SCC(N)=O)nnc13)-c1ccccc1CC21CCCCC1,1.18% (inactive)
18,CC1(C)CC(=O)C=C(Nc2ccccc2)C1,0.527% (inactive)
19,O=C1c2ccccc2C(=O)C1c1cc(=O)[nH]c2c1ccc1ccccc12,-0.299% (inactive)
20,O=C(NCc1ccc2c(c1)OCO2)c1sc(=S)n2c1[nH]c(=O)c1ccccc12,-0.669% (inactive)
21,Cc1ccc(S(=O)(=O)Nc2ccc3c(c2)C(=O)N([C@@H](C)CO)C[C@H](C)[C@@H](CN(C)Cc2ccc4c(c2)OCO4)O3)cc1,-0.498% (inactive)
22,C[C@@H]1CN([C@@H](C)CO)C(=O)c2cc(NC(=O)c3ccncc3)ccc2O[C@H]1CN(C)S(=O)(=O)c1ccc(Cl)cc1,-0.107% (inactive)
23,O=C(NCc1ccc2c(c1)OCO2)C12CC3CC(CC(C3)C1)C2,0.545% (inactive)
24,O=C1CC(c2ccccc2)C(=O)N1c1ccc(F)cc1 (configuration not stated),0.129% (inactive)
25,CC1=C(Cc2ccc(OC(=O)c3ccccc3)cc2)C(=O)C(C(C)C)CC1 (configuration not stated),0.579% (inactive)
26,Cc1ccc(Nc2nc(C)cc(C)c2C(N)=O)cc1,0.407% (inactive)

row,Compound,caspase activation
1,COc1ccccc1C(=O)N/C(=C\c1ccccc1)C(=O)N1CCOCC1,-0.546% (inactive)
2,O=C(/C=C/c1ccccc1)c1ccc(O[C@@H]2O[C@H](CO)[C@@H](O)[C@H](O)[C@H]2O)cc1O,-0.127% (inactive)
3,O=C(/C=C/c1ccccc1)NCCCCNCCCNC(=O)/C=C/c1ccccc1,-0.0105% (inactive)
4,CC1CCN(C(=O)Cn2cnc3c(cnn3-c3ccccc3)c2=O)CC1,-0.191% (inactive)
5,N#CCNC(=O)CN1C(=O)c2ccccc2C1=O,0.74% (inactive)
6,COC(=O)C1=C(C)Nc2c(c(=O)n(C)c(=O)n2C)C1c1cccc(OCc2ccccc2)c1 (configuration not stated),0.0517% (inactive)
7,COc1cc(C2OC(c3ccc(O)c(OC)c3)C(C)(O)C2C)ccc1O (configuration not stated),0.0643% (inactive)
8,CC(C)OC(=O)C1=c2s/c(=C\c3cccnc3)c(=O)n2C(N)=C(C#N)C1c1cccnc1 (configuration not stated),-0.566% (inactive)
9,COc1ccc(S(=O)(=O)N(C)C[C@@H]2Oc3ccc(NC(=O)Nc4c(C)noc4C)cc3C(=O)N([C@H](C)CO)C[C@@H]2C)cc1,-0.0515% (inactive)
10,CCN(CC)C(=S)SCc1nc(N)nc(Nc2ccccc2)n1,0.133% (inactive)
11,Cc1nc(C2COc3ccccc3O2)ncc1S(=O)(=O)c1ccc(Cl)cc1 (configuration not stated),-0.851% (inactive)
12,CC1CCC(NC(=O)Cn2ncn3c(cc4sccc43)c2=O)CC1 (configuration not stated),-0.216% (inactive)
13,NC(=O)N1CCc2ccccc21,0.412% (inactive)
14,O=C(Nc1ccc(Cl)cc1)Nc1ccc(N2CCN(c3ncccc3C(F)(F)F)CC2)nc1,-0.335% (inactive)
15,Cc1ccc(C23CC4CC(CC(CN)(C4)C2)C3)cc1C,4.34% (inactive)
16,O=C(COc1ccccc1)NCCc1nc2ccccc2n1Cc1ccccc1,0.301% (inactive)
17,Cc1ccc(-c2nn(C(C)(C)C)c3ncnc(N)c23)cc1,11.3% (active)
18,C[C@H]1CN([C@@H](C)CO)C(=O)c2cc(NS(=O)(=O)c3ccc(F)cc3)ccc2O[C@H]1CN(C)CC1CC1,1.58% (inactive)
19,CC(C)(C)c1ccc(/C=C/C(=O)NC2CCS(=O)(=O)C2)cc1 (configuration not stated),-0.861% (inactive)
20,Nc1c(C(=O)N2CCCCC2)sc2nc3c(cc12)CCC3,-1.2% (inactive)
21,CC1(C)Cc2c(sc3ncn4nc(COc5ccc(Cl)cc5)nc4c23)C(C)(C)N1,0.338% (inactive)
22,CC(=O)N1N=C(c2ccccc2)OC1c1cccnc1 (configuration not stated),-0.213% (inactive)
23,O=C(c1nc2ncccn2n1)N(Cc1ccccc1)Cc1ccccc1,-0.322% (inactive)
24,CC(=O)Oc1ccc(C2OCC3C(C)C=C(C)C2C3C)cc1 (configuration not stated),0.946% (inactive)
25,C[C@H]1CN([C@@H](C)CO)C(=O)c2cc(NC(=O)C3CC3)ccc2O[C@@H]1CN(C)Cc1ccc(Oc2ccccc2)cc1,0.539% (inactive)
26,CC(C)(C)c1ccc(Cn2c(=N)n(CC(=O)O)c3ccccc32)cc1,-0.508% (inactive)
